The results in this text go back to ChEMBL document CHEMBL3988442, “University of Dundee, Small-Polar-MMV Screening Library” (2021).

The structures appear in SMILES notation. For some assays here: Potency and affinity values are given separately.

Set-up in all cases: scale not given: direction of the effect not stated beside the values
The target in test [1] is Protein translocase subunit SecA (Escherichia coli (strain K12)) (UniProt P10408). The experiment in a line: Assay to Identify E. coli SecA ATPase Inhibitors. It is filed as functional. Particulars: 30 µM.
Sequence of Protein translocase subunit SecA (Escherichia coli (strain K12)) (P10408 whole entry): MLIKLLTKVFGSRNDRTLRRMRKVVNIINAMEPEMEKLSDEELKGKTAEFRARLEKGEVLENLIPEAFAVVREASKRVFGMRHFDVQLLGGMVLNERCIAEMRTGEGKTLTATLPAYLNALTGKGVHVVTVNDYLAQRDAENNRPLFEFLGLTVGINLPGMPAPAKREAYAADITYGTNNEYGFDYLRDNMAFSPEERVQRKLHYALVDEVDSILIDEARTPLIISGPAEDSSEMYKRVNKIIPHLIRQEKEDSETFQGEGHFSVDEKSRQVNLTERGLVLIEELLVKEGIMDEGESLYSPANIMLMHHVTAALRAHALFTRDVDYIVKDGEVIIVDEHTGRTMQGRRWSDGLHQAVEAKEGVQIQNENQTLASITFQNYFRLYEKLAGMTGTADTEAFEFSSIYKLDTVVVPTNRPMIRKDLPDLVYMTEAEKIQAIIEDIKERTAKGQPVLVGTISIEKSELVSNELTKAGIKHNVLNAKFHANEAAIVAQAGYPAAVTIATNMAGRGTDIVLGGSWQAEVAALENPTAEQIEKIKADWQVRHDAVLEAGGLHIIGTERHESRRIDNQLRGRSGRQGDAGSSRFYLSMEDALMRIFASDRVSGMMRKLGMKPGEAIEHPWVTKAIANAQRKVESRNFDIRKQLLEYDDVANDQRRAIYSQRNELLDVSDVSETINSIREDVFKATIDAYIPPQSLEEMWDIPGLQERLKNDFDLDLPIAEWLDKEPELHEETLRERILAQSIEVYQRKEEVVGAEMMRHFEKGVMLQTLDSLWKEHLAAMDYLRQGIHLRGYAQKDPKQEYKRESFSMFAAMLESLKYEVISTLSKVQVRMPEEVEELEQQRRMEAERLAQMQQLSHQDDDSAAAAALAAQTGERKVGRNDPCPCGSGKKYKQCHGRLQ
Test [2] concerns the target T1, Ubiquitin-activating enzyme e1, putative (Leishmania donovani (strain BPK282A1)) (UniProt E9BSI1).
T1 sequence (whole entry): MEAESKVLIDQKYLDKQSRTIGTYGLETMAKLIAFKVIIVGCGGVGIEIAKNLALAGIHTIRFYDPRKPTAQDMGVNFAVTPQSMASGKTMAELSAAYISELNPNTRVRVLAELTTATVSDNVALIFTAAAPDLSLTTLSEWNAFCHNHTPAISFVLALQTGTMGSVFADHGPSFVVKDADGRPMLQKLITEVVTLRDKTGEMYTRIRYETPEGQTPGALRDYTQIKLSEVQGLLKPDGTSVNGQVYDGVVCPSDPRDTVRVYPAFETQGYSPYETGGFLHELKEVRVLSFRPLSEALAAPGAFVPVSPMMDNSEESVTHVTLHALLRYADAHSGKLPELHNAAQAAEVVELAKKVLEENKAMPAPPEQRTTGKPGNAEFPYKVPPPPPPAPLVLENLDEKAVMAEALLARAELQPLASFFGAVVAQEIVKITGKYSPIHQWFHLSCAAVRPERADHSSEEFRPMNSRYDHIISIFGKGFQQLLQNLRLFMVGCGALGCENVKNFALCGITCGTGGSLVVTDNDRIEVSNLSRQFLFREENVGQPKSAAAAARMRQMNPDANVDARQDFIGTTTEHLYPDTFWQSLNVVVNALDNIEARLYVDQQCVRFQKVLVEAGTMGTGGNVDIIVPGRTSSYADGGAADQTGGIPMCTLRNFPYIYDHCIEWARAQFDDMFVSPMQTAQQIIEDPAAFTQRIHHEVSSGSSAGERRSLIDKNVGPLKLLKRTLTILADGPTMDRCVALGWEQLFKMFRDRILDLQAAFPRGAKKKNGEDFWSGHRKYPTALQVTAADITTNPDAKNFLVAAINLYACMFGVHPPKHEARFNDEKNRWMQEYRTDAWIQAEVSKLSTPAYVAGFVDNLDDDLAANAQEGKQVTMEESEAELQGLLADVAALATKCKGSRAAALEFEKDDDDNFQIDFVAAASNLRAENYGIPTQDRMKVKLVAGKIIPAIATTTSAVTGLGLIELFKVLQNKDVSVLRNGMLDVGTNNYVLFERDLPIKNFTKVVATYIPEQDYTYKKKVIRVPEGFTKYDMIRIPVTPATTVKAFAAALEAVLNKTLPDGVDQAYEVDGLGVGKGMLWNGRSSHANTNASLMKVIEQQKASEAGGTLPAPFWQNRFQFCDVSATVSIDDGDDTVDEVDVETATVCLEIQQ
Kind of test: Leishmania donovani Ubiquitin Activating Enzyme (LdE1). It is filed as functional. Particulars: 30 µM.

The target of test [3] is AMP-activated protein kinase, AMPK (Homo sapiens) (UniProt P54646+O43741+P54619+Q9UGJ0+Q9Y478+Q13131+Q9UGI9). The experiment in a line: AMP-dependent Kinase enzyme assay. An in vitro enzyme assay that detects ADP turnover that is directly proportional to AMPK activity. This uses naive AMPK that is activated during the assay with MK-8722. It is filed as functional. Particulars: 30 µM.

For test [4], the target named is Sialic acid-binding Ig-like lectin 9 (Homo sapiens) (UniProt Q9Y336). Kind of test: Hs-Siglec9 ALPHAscreen SOP 20170721. Particulars: 10 µM.
Sequence of Sialic acid-binding Ig-like lectin 9 (Homo sapiens) (Q9Y336 whole entry): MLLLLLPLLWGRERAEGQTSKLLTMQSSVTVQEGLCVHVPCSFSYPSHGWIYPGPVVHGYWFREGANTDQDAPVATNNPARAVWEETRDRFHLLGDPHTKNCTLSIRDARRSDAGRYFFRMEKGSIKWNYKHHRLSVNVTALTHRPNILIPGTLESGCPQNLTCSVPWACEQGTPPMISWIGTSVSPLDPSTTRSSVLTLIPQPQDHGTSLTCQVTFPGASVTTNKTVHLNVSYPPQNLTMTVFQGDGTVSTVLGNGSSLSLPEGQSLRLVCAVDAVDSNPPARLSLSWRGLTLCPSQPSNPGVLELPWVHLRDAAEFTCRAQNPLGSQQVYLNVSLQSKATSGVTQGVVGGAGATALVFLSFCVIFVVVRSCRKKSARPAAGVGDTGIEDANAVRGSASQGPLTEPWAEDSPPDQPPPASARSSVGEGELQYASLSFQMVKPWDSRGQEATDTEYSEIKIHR
The test system of test [5] is Trypanosoma cruzi. The experiment in a line: Trypanosoma cruzi phosphomannomutase and mannose-1-phosphate guanylyltransferase assay. It is filed as functional. Particulars: 10 µM.
Test [6] has as its target T2, Arginase-2, mitochondrial (Homo sapiens) (UniProt P78540).
T2 sequence (whole entry): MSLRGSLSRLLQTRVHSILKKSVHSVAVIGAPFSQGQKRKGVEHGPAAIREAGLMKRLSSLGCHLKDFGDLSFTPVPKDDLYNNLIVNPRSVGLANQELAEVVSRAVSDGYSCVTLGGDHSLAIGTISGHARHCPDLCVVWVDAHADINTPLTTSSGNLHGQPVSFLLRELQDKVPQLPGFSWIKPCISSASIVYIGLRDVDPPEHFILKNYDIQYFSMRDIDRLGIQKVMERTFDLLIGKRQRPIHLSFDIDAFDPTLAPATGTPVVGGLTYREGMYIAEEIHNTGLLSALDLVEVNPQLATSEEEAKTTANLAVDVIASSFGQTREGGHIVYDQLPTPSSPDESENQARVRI
The experiment in a line: in vitro enzyme assay to detect the production of urea directly proportional to the activity of Arginase II. Note: in the data most compounds retested in dose-response had high values. It is filed as functional. Particulars: 33.3 µM.

For test [7], the target named is T3, Proteasome subunit beta (Trypanosoma cruzi) (UniProt O96673).
T3 sequence (whole entry): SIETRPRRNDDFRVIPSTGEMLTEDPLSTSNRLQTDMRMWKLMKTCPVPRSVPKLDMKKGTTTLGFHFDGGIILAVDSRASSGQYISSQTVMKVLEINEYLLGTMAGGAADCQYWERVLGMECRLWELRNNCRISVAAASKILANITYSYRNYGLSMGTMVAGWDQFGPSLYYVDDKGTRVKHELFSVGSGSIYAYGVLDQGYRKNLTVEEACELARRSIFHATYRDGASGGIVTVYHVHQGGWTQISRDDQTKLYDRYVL
Kind of test: Trypanosoma cruzi proteasome chymotrypsin-like activity (TcProtChymo) assay. Note: in the data most compounds retested in dose-response had high values. It is filed as functional. Particulars: 9.37 µM.

For test [8], the species on record is Homo sapiens. Kind of test: To identify inhibition of the IFN signalling (Jak-Stat) pathway via expression of an eGFP reporter gene under the control of an IFN-stimulated response element (ISRE) containing MxA promoter. It is filed as functional. Particulars: 30 µM.
In test [9] the target is T4, Tyrosyl-tRNA synthetase, putative (Trypanosoma cruzi (strain CL Brener)) (UniProt Q4DSP6).
T4 sequence (whole entry): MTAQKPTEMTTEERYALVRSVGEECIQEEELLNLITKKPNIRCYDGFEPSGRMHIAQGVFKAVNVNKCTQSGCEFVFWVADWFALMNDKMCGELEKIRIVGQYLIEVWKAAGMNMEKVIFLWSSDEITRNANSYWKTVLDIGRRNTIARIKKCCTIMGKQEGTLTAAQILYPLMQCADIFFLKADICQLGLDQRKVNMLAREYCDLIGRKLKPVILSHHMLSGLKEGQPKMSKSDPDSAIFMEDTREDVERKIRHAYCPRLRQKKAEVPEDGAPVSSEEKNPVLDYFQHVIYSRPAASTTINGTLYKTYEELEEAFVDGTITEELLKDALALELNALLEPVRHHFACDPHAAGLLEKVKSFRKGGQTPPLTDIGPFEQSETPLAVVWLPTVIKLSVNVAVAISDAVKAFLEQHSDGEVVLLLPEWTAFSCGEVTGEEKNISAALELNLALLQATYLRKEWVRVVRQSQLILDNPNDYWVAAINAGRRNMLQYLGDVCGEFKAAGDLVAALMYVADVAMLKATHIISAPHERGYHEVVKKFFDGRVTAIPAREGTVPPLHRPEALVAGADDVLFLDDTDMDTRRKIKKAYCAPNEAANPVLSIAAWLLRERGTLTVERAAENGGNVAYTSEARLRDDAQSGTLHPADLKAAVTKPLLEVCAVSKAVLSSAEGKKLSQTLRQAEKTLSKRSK
The experiment in a line: Trypanosoma cruzi tyrosyl tRNA synthetase (TcYRS) _High Tyrosine SOP. Note: in the data most compounds retested in dose-response had high values. Particulars: 30 µM. It is filed as functional.

Test [10] has as its target T4, Tyrosyl-tRNA synthetase, putative (Trypanosoma cruzi (strain CL Brener)). The experiment in a line: Trypanosoma cruzi tyrosyl tRNA synthetase (TcYRS) SOP. Particulars: 30 µM. It is filed as functional.
The target in test [11] is Chromo domain-containing protein 1 (Saccharomyces cerevisiae (strain ATCC 204508 / S288c) (Baker's yeast)) (UniProt P32657). Kind of test: ScCHD-1 Enzyme Inhibition Assay. Note: in the data most compounds retested in dose-response had high values. It is filed as functional. Particulars: 30 µM.
Sequence of Chromo domain-containing protein 1 (Saccharomyces cerevisiae (strain ATCC 204508 / S288c) (Baker's yeast)) (P32657 whole entry, the tested form may be a part): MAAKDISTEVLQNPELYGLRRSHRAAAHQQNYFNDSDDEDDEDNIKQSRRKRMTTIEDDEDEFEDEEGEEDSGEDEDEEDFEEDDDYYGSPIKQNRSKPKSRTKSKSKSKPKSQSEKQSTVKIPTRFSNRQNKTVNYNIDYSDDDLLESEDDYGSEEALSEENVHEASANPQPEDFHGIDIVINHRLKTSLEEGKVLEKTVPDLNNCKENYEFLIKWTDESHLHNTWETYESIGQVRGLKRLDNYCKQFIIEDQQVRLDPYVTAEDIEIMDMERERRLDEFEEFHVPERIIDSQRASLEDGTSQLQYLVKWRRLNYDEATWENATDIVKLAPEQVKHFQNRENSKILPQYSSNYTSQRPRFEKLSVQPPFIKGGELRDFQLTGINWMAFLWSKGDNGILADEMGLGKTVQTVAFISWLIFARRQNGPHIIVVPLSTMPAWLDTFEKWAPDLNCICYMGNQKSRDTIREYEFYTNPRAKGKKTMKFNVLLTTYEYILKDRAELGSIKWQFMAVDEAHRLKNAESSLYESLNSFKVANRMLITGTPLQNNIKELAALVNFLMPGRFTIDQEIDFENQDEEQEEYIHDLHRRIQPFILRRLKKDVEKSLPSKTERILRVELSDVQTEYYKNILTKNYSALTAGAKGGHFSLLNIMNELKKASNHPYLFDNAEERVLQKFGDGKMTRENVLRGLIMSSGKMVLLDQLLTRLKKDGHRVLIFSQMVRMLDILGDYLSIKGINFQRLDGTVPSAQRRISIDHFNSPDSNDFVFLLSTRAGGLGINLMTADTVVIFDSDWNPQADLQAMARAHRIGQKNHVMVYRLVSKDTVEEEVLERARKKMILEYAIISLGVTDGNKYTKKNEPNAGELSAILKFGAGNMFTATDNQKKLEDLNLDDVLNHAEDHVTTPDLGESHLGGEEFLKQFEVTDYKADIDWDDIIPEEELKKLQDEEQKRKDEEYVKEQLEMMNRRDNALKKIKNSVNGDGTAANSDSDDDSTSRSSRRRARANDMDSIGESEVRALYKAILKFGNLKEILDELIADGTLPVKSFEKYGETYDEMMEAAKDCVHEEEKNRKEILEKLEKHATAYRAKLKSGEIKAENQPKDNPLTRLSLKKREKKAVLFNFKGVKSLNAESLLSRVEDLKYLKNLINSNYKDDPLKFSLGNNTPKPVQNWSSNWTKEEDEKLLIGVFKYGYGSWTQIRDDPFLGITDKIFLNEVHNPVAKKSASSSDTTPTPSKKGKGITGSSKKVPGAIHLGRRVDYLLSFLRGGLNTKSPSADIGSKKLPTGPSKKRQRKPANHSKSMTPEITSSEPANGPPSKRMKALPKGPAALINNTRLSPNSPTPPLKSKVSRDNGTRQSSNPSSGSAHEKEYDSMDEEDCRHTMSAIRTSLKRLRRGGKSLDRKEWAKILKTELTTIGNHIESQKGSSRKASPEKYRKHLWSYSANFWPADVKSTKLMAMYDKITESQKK

With `CN1C(=O)C(c2cccnc2)CC12CCN(C(=O)c1cccn1C)CC2` (stereo not given), the Percent Effect in test [1] is -1.55%; in test [2], 0%; in [3], -0.439%; in [4], 0.0913%; in test [5], 0%; in test [6] it was 4.48%. Besides, the Percent Effect in test [7] is 6.67%; in test [8], -2.67%; in test [9] it was -3.12%; in [10], -2.5%; in [11], -4.59%.
On to `CCOCC(O)CN1CCN(C(=O)c2cccc(F)c2)CC1` (stereo not given), for which the Percent Effect in test [1] is -1.53%; in test [2] it was 2.7%; in test [3] it was -2.77%; in test [4], -2.18%; in test [5], 7.92%; in test [6], -2.86%. Moreover, the Percent Effect in [7] is 5.17%; in test [8] it was 13.8%; in test [9], 0.529%; in [10], -9.76%; in [11] it was -2.68%.
Turning to `Cc1ccsc1C(=O)N1CC(C(=O)NCC2CC2)C2(CCOCC2)C1` (stereo not given), the Percent Effect in [1] was -6.49%; in test [2], 7.79%; in test [3], 87.3%; in test [4], -3.49%; in test [5], -9.57%; in test [6], 1.94%. The Percent Effect was 8.36% in [7]; 27.5% in test [8]; 0% in [9]; -3.85% in test [10]; -7.68% in [11].
As to `COc1cccc(C2CCCN2C(=O)c2cc3c([nH]c2=O)CCC3)c1` (stereo not given), the Percent Effect in test [1] was -1.17%; in [2], 5.41%; in [3], 0.0672%; in test [4], -4.05%; in test [5], 1.17%; in test [6], 25%. Moreover, the Percent Effect in test [7] was 16%; in test [8] it was 5.64%; in test [9] it was 7.92%; in [10], 6.1%; in test [11], -6.8%.
`Fc1ccc(CNCC2OCCc3cn(CC4CC4)nc32)cc1` (stereo not given): the Percent Effect is -3.44% in [1]; 0% in [2]; 12.4% in test [3]; 6.39% in [4]; 2.05% in test [5]; -4.78% in test [6]. Moreover, the Percent Effect is 12.4% in test [7]; 9.33% in test [8]; 3.24% in test [9]; 7.69% in test [10]; 8.43% in test [11].
In the case of `Cc1ncsc1C(=O)N(C)Cc1ccncc1`, the Percent Effect is -4.37% in test [1]; 10.5% in test [2]; 3% in [3]; -5.42% in [4]; -6.58% in test [5]; -2.68% in [6]. The Percent Effect was 16% in test [7]; 23.6% in test [8]; 1.47% in [9]; -7.32% in test [10]; -6% in test [11].
With `Cc1cc(C)c(CNC(=O)NCC2CCCO2)c(=O)[nH]1` (stereo not given), the Percent Effect in [1] was -9.94%; in test [2], 2.63%; in test [3] it was 3.27%; in test [4], 0.242%; in [5], -5.64%; in test [6], -2.3%. The Percent Effect in test [7] is -2.17%; in [8] it was 19.5%; in test [9] it was -3.43%; in [10] it was -2.44%; in test [11], 2.35%.
Consider `c1ccc(-c2nccc(CNCC3CCCN3c3cccnn3)n2)cc1` (stereo not given), for which the Percent Effect in test [1] is -3.71%; in test [2] it was -18.4%; in test [3], 3.25%; in [4], -4.68%; in test [5], -0.94%; in test [6] it was 0.383%. Further, the Percent Effect in test [7] was -0.501%; in test [8], 20.1%; in test [9] it was 6.37%; in test [10] it was -2.44%; in [11], 11.3%.
For the compound `Cc1noc(C)c1C1CCCN1C(=O)CN1CC2(CCNCC2)OC1=O` (stereo not given), the Percent Effect is -6.39% in [1]; 0% in test [2]; 4.75% in [3]; 9.41% in test [4]; -1.35% in [5]; -3.81% in test [6]. Also, the Percent Effect in [7] is 6.9%; in test [8], -4.21%; in [9] it was 3.7%; in [10] it was 0%; in [11], -4.34%.
Turning to `Cc1nc(CN2CCCN(C(=O)C3(C#N)CCCCC3)CC2)cs1`, the Percent Effect in [1] is -5.19%; in test [2] it was 5.06%; in test [3] it was -4.31%; in test [4] it was 9.63%; in test [5] it was -1.79%; in test [6], 0%. For the same compound, the Percent Effect in test [7] is 7.12%; in test [8], 13.8%; in test [9] it was 6.4%; in test [10], 13.9%; in test [11] it was -3.28%.
